Active and inactive are the calls of the source. Rule for the calls: active = hit-call score of the fitted dose curve at least 0.9, where 1 is the maximum; inactive = score below 0.9.
experiment: CEETOX_H295R_11DCORT: CeeTox H295R High-throughput Steroidogenesis Assay for 11-Deoxycortisol (11DCORT) (AID 2283432); conditions: actives raise or lower the signal;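 for AC50: 11-deoxycortisol secreted into the medium measured by LC-MS/MS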
Experimental: CEETOX_H295R is a cell-based, multiplexed-readout assay that uses H295R, a human adrenal gland cell line, with measurements taken at 48 hours after chemical dosing in a 96-well plate.CEETOX_H295R_11DCORT is one of 23 assay component(s) measured or calculated from the CEETOX_H295R assay. It is designed to make measurements of hormone induction, a form of inducible reporter, as detected with absorbance signals by HPLC-MS-MS technology.Data from the assay component CEETOX_H295R_11DCORT was analyzed into 1 assay endpoint. This assay endpoint, CEETOX_H295R_11DCORT, was analyzed with bidirectional fitting relative to DMSO as the negative control and baseline of activity. Using a type of inducible reporter, gain or loss-of-signal activity using HPLC-MS-MS was used to understand synthesis of 11-Deoxycortisol in H295R cell line at 48hr of chemical exposure. To generalize the intended target to other relatable targets, this assay endpoint is annotated to the steroid hormone intended target family, where the subfamily is glucocorticoids.
Cell culture and media preparation procedures were conducted in accordance with OECD Test No. 456 guidelines, with minor modifications. H295R cells (ATCC CRL-2128) were expanded for 5 passages and frozen in batches in liquid nitrogen. Prior to the steroidogenesis assay, H295R cells were thawed and passed at least 4 times. The maximum passage was 10. Cells were maintained in a 1:1 mixture of DMEM/F12 supplemented with 5ml/L ITS+ Premix (BD Bioscience) and 12.5 ml/L Nu-Serum (BD Bioscience). After seeding cells into 96-well plates at 50-60% confluency, cells were allowed to adhere overnight. Prior to chemical testing, culture medium was replaced with 175 uL medium containing 10 uM forskolin to stimulate steroidogenesis for 48 hours. Following prestimulation, forskolin medium was replaced with medium containing test chemical solubilized in DMSO (ensuring a final concentration of 0.1% DMSO). Test chemicals were incubated for 48 hours, then the medium was removed and split into 2 vials containing approximately 75uL each, and stored at -80 C prior to hormone analysis. For steroid quantification, media samples were shipped to OpAns, LLC (Durham, NC) on dry ice, and samples were thawed to room temperature prior to liquid-liquid extraction. Steroid hormones were extracted from media samples using methyl tertbutyl ether (MTBE). An extra derivatization with dansyl chloride was included for estrogen (estrone and estradiol) detection only. Steroid hormones were separated by HPLC, eluted using a reverse phase C18 gradient with electrospray positive ionization, followed by quantification by tandem mass spectrometry (MS/MS). Data were acquired on a MassHunter Workstation Acquisition version B03.01 (Agilent Technologies, Inc.) and processed using MassHunter Quantitative Analysis for QQQ. Accuracy was determined for each hormone analyte from 3 standards to determine upper and lower limits of quantification (ULOQ and LLOQ, respectively) using a 7-point standard curve. Precision and accuracy of the extraction and quantification methods were calculated as the percent relative standard deviation (%RSD) of the spiked standards and percent spiked standard recovered, respectively. The goal was to achieve 100% accuracy (i.e., recover all spiked-in standard at quantification with minimal loss during run time) and good precision (i.e., have %RSD <15% to ensure reproducibility). Test medium was removed following chemical exposure, and cell viability was evaluated in the same wells by MTT. MTT procedures were as follows: after removal of test medium, 500 uL of 0.5 mg/ml of 3-[4,5-dimethylthiazol-2-y]2,5-diphenyltetrazoliumbromide solution was added to the cells. Following a 4-hour incubation at 37 C and 5% CO2 to allow formazan-crystal formation, the MTT solution was removed and blue formazan salt crystals were solubilized using 500uL anhydrous isopropanol with shaking for 20 minutes. […]

Compound	AC50	outcome
Nc1cccc2c(N)cccc12	5 µM (active)	
c1ccc2c(c1)ccc1ccccc12	55.9 µM (active)	
O=C(O)c1ccccc1C(c1ccc(O)cc1)c1ccc(O)cc1	25 µM (active)	
CCCCCCCCC(=O)O		inactive
O=c1c(-c2ccc(O)cc2)coc2cc(O)ccc12	9.01 µM (active)	
Oc1cccc(O)c1		inactive
CCC(=C(c1ccc(O)cc1)c1ccc(OCCN(C)C)cc1)c1ccccc1		inactive
CCc1nn(C2CCCCC2)c2cc(C3(C#N)CCC(C(=O)O)CC3)ccc12 (configuration not stated)		inactive
NC(=O)N(O)[C@@H]1C=C[C@H](Oc2cccc(Oc3ccc(F)cc3)c2)C1		inactive
CCCCCCCCCCCCCCCS(=O)(=O)Oc1ccccc1		inactive
CC1=C(/C=C/C(C)=C/C=C/C(C)=C/C(=O)O)C(C)(C)CCC1		inactive
OC1CCC(C2CCCCC2)CC1 (configuration not stated)		inactive
COc1ccc([N+](=O)[O-])cc1N	50 µM (active)	
CCc1ccc(CCOc2ccc(CC3SC(=O)NC3=O)cc2)nc1 (configuration not stated)		inactive
CCCOC(=O)c1ccc(O)cc1	35.4 µM (active)	
COC(=O)CCCCC(=O)OC		inactive
C[C@@H]1C[C@H]2[C@@H]3CCC4=CC(=O)C=C[C@]4(C)[C@@]3(F)[C@@H](O)C[C@]2(C)[C@@]1(O)C(=O)COP(=O)(O)O		inactive

From PubChem BioAssay (EPA / NIEHS)
